According to PubChem BioAssay (NCATS):
Results filed as inconclusive are left out. Activity calls are given as the source filed them. The call rests on the fitted dose curve; in most records, active means well fitted curve in the direction sought with a large enough effect; inconclusive means small, poorly fitted or top-dose-only effect, or another doubt; inactive means no such curve, though single readings can be large; an effect the other way counts as inactive or inconclusive.

How the values were obtained:
[1] = biological target: Retinaldehyde dehydrogenase 3 (Homo sapiens) (UniProt P47895); assay: qHTS for Inhibitors of the Aldehyde Dehydrogenase Family (ALDH1A3) Validation screen (AID 2061312); further: on the % scale 0 is the no-effect control and ±100 the full control effect; nearly all actives have a fitted effect of over 45% in size
[2] = BET inhibitor-based combinations targeting novel dependencies in MECOM-rearranged (r) AML: SET-2 cell line (AID 2202231); settings: SET-2 AML cells viability, CellTiter-Glo luminescence, 48 h; viability: hits give low values, concentration not given here; further: nearly all actives have a fitted effect of over 35% in size; further: potency means the concentration at half of the fitted maximal effect;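 on viability: plate controls were DMSO treated cells for no effect and wells without cells for full effect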
Method in brief: (§1)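 Cells were plated at 500 per well and exposed to an 11-point dose series of each drug for 48 hr. Viability was measured by CellTiter-Glo luminescence, normalized to DMSO and empty-well controls, and summarized as AUC and per-cell-line Z-AUC.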

[3] = BET inhibitor-based combinations targeting novel dependencies in MECOM-rearranged (r) AML: MV-4-11 cell line (AID 2202233); further: nearly all actives have a fitted effect of over 45% in size; further: potency means the concentration at half of the fitted maximal effect
Method in brief: (§2)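 Activity is given as area under the curve and as Z-AUC, mean-centred within each cell line. It comes from 11-point dose curves normalized to DMSO and empty wells. CellTiter-Glo luminescence was read after 48 hr drug exposure of 500 cells/well.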

[4] = BET inhibitor-based combinations targeting novel dependencies in MECOM-rearranged (r) AML: HNT-34 cell line (AID 2202234); further: nearly all actives have a fitted effect of over 35% in size; further: potency means the concentration at half of the fitted maximal effect
Method in brief: as §2

[5] = BET inhibitor-based combinations targeting novel dependencies in MECOM-rearranged (r) AML: UCSD-AML1 cell line (AID 2202235); further: nearly all actives have a fitted effect of over 40% in size; further: potency means the concentration at half of the fitted maximal effect
Method in brief: as §2

[6] = BET inhibitor-based combinations targeting novel dependencies in MECOM-rearranged (r) AML: AML-191 cell line (AID 2202236; further: nearly all actives have a fitted effect of over 35% in size; further: potency means the concentration at half of the fitted maximal effect)
Method in brief: as §1

[7] = BET inhibitor-based combinations targeting novel dependencies in MECOM-rearranged (r) AML: AML-194 cell line (AID 2202237; further: nearly all actives have a fitted effect of over 40% in size; further: potency means the concentration at half of the fitted maximal effect)
Method in brief: as §1

[8] = biological target: Retinaldehyde dehydrogenase 3 (Homo sapiens) (UniProt P47895); assay: qHTS for Inhibitors of the Aldehyde Dehydrogenase Family (ALDH1A3) Confirmatory screens (AID 2061311); further: potency means the concentration at half of the fitted maximal effect; nearly all actives have a fitted effect of over 60% in size
[9] = biological target: Aldehyde dehydrogenase 1A1 (Homo sapiens) (UniProt P00352); assay: qHTS for Inhibitors of the Aldehyde Dehydrogenase Family (ALDH1A1) Confirmatory screens (AID 2061316); further: potency means the concentration at half of the fitted maximal effect; nearly all actives have a fitted effect of over 65% in size
[10] = BET inhibitor-based combinations targeting novel dependencies in MECOM-rearranged (r) AML: OCI-AML3 cell line (AID 2202232); settings: Potency: OCI-AML3 viability; further: nearly all actives have a fitted effect of over 35% in size; further: potency means the concentration at half of the fitted maximal effect
Method in brief: as §1

[11] = biological target: Aldehyde dehydrogenase, mitochondrial (Homo sapiens) (UniProt P05091); assay: qHTS for Inhibitors of the Aldehyde Dehydrogenase Family (ALDH2) Primary screen (AID 2061308);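 further: plate controls were vehicle for no effect and reference inhibitor for full effect; nearly all actives have a fitted effect of over 55% in size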
[12] = biological target: Retinaldehyde dehydrogenase 3 (Homo sapiens) (UniProt P47895); assay: qHTS for Inhibitors of the Aldehyde Dehydrogenase Family (ALDH1A3) Primary screen (AID 2061315);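 further: plate controls were DMSO vehicle for no effect and reference inhibitor for full effect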

Cc1nnc(C(=O)NC(C)(C)c2nc(C(=O)NCc3ccc(F)cc3)c(O)c(=O)n2C)o1
inactive: Potency [1] | viability [2] 118% | Potency [3] | Potency [4] | Potency [5] | Potency [6] | Potency [7]

Cc1cc(N=Nc2ccc(S(=O)(=O)Nc3ccccn3)cc2)c(N)cc1O
active: Potency [8] 11.3 µM | Potency [9] 11.3 µM

COc1ccc2c(OCc3nnc4ccc(-c5ccccc5)nn34)ccnc2c1
inactive: viability [2] 116% | Potency [10] | Potency [3] | Potency [4] | Potency [5] | Potency [6] | Potency [7]

COc1cccc(-c2cc(F)ccc2C2Cc3nc(N)nc(C)c3C(=O)N2)n1 (stereo unspecified)
active: Potency [2] 0.0742 µM | Potency [10] 0.0661 µM | Potency [3] 0.0417 µM | Potency [4] 0.132 µM | Potency [5] 0.105 µM | Potency [6] 0.0934 µM | Potency [7] 0.0934 µM

CC(C)(C)NC(=O)Nc1cccc(Nc2ncc(F)c(NC(C)(C)CO)n2)c1
active: Potency [2] 16.6 µM | Potency [10] 3.72 µM | Potency [3] 2.63 µM | Potency [5] 3.72 µM | Potency [7] 5.9 µM
inactive: Potency [11] | Potency [1] | Potency [12]

COc1cc(-c2nn(C3CCC(N4CCN(C(C)=O)CC4)CC3)c3ncnc(N)c23)ccc1NC(=O)c1cc2ccccc2n1C (stereo unspecified)
active: Potency [2] 9.34 µM | Potency [3] 9.34 µM | Potency [6] 5.9 µM | Potency [7] 4.17 µM
inactive: Potency [11] | Potency [1] | Potency [12]

C=C1CCC2[C@@](C)(C=O)CCC[C@]2(C)[C@H]1CC/C(C)=C/CO (stereo partly specified)
inactive: Potency [11] | Potency [12]

COc1ccc(C#Cc2ccc(C(=O)N3CCC[C@@H](O)C3)c(F)c2)cc1
inactive: Potency [11] | Potency [12]

Cc1cc(O)c(C(C)C)cc1O[C@@H]1O[C@H](CO)[C@@H](O)[C@H](O)[C@H]1O
inactive: Potency [11] | Potency [12]

COc1cc(/C=C/C(=O)O[C@H]2C[C@@H]3C(C(=O)O)=CO[C@@H](O[C@@H]4O[C@H](CO)[C@@H](O)[C@H](O)[C@H]4O)[C@@H]3[C@H]2C)ccc1O
inactive: Potency [11] | Potency [12]

CNC1CCC(N(Cc2cccc(-c3ccncc3)c2)C(=O)c2sc3c(F)ccc(F)c3c2Cl)CC1 (stereo unspecified)
active: Potency [2] 26.3 µM | Potency [10] 16.6 µM | Potency [3] 16.6 µM | Potency [4] 20.9 µM | Potency [6] 20.9 µM | Potency [7] 23.5 µM
inactive: Potency [11] | Potency [1] | Potency [12]

COC1OC(O)C2(CCC3(O2)C(C)CC2OC(=O)C4(C)CCCC3(C)C24)C1O (stereo unspecified)
inactive: Potency [11] | Potency [12]

CC(=O)OC1CC2(C)C(CCC(C)C23Cc2c(O)cc(CO)c(C=O)c2O3)C(C)(C)C1O (stereo unspecified)
inactive: Potency [11] | Potency [12]

C[C@@H](Nc1cc(NS(=O)(=O)N2CCC2)nc(SCc2cccc(F)c2F)n1)[C@@H](O)CO
inactive: Potency [11] | Potency [12]
